PubChem BioAssay (EPA / NIEHS)
The source made the active and inactive calls. Rule for the calls: active = hit-call score of the fitted dose curve at least 0.9, where 1 is the maximum; inactive = score below 0.9.

Columns and labels:
[1] = ATG_CRE_CIS: Attagene CIS-FACTORIAL HepG2 Assay for human cAMP Responsive Element (CRE) binding protein 3 (AID 2282926); conditions: HepG2 CRE cis-reporter, Attagene multiplexed mRNA; actives raise or lower the signal
Procedure, shortened: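 Cells carrying cis-regulated reporter constructs respond through their own endogenous factors. After 24 h treatment, RNA is reverse-transcribed, amplified, labelled and sized by capillary electrophoresis; up- and down-regulation are both scored against vehicle.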

[2] = biological target: CCAAT/enhancer-binding protein beta (Homo sapiens) (UniProt P17676); assay: ATG_C_EBP_CIS: Attagene CIS-FACTORIAL HepG2 Assay for human CCAAT/Enhancer Binding Protein (C/EBP) beta (AID 2282927); conditions: HepG2 Attagene cis-factorial transcription factor reporter; actives raise or lower the signal
Procedure, shortened: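 Changes in reporter mRNA, rather than exogenous chimeric receptor activity, reflect native C/EBP signalling in transfected HepG2 cells dosed for 24 h; transcripts are detected by RT-PCR and capillary electrophoresis.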

[3] = ATG_CMV_CIS: Attagene CIS-FACTORIAL HepG2 Assay for human CMV (Internal Marker) (AID 2282928); conditions: HepG2 CMV promoter reporter, transcription factor profiling; actives raise or lower the signal;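 note: endpoint acts as a background internal control marker rather than a target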
Procedure, shortened: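 24 h chemical treatment, HepG2 with transient multi-reporter transfection; RNA → oligo(dT) RT → PCR → 6-FAM extension → HpaI digest → CE fluorescence. Bidirectional fit, DMSO negative control.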

[4] = ATG_DR4_LXR_CIS: Attagene CIS-FACTORIAL HepG2 Assay for human Liver X Receptor (LXR), DR4 submotif (AID 2282929); conditions: HepG2 Attagene DR4 cis-reporter, mRNA transcription; actives raise or lower the signal
Procedure, shortened: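 HepG2, transient MRTU transfection, cis-element (DR4) promoter; 24 h compound exposure; total RNA → oligo(dT) RT → PCR → 6-FAM primer extension → HpaI cut → CE. Gain/loss vs DMSO, bidirectional fit.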

[5] = biological target: Aryl hydrocarbon receptor (Homo sapiens) (UniProt P35869); assay: ATG_Ahr_CIS: Attagene CIS-FACTORIAL HepG2 Assay for human Aryl Hydrocarbon Receptor (Ahr) (AID 2282930); conditions: HepG2 AhR cis-factorial reporter transcription; actives raise or lower the signal
Procedure, shortened: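 HepG2, transient MRTU (cis) transfection, 24 h exposure. RNA → cDNA → PCR → 6-FAM primer extension → HpaI 2 h 37 C → CE. Fit: bidirectional, DMSO baseline.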

[6] = ATG_AP_1_CIS: Attagene CIS-FACTORIAL HepG2 Assay for human Activator Protein 1 (AP-1) (AID 2282931); conditions: HepG2 Attagene cis-factorial AP-1 reporter mRNA; actives raise or lower the signal
Procedure, shortened: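 Transient MRTU transfection of HepG2 → 24 h chemical treatment → RNA isolation, RT-PCR, 6-FAM labelling, HpaI digest → capillary electrophoresis. Fit: bidirectional, DMSO negative control.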

[7] = ATG_AP_2_CIS: Attagene CIS-FACTORIAL HepG2 Assay for human Activator Protein 2 (AP-2) (AID 2282932); conditions: HepG2 AP-2 cis-reporter, Attagene transcription factor profiling; actives raise or lower the signal
Procedure, shortened: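 Transiently transfected HepG2 cells are exposed to chemical for 24 h. Reporter transcripts are then measured as fluorescence following RT-PCR and capillary separation, and gain- or loss-of-signal is fitted relative to DMSO.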

[8] = ATG_BRE_CIS: Attagene CIS-FACTORIAL HepG2 Assay for human Bone Morphogenetic Protein (BMP) Response Element (BRE) (AID 2282933); conditions: HepG2 BMP response element reporter, Attagene transcription factor profiling; actives raise or lower the signal
Procedure, shortened: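 HepG2 cells transiently transfected with multiplexed cis-element reporter units were dosed with chemical for 24 h. Reporter mRNA was measured by RT-PCR with fluorescent labelling, HpaI digestion and capillary electrophoresis; bidirectional fitting relative to DMSO.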

[9] = biological target: Retinoic acid receptor alpha (Homo sapiens) (UniProt P10276); assay: ATG_DR5_RAR_CIS: Attagene CIS-FACTORIAL HepG2 Assay for human Retinoic Acid Receptor Alpha (RARE), DR5 submotif (AID 2282934); conditions: HepG2 Attagene cis-factorial RARE DR5 reporter, mRNA; actives raise or lower the signal;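 for AC50: reporter responds to endogenous RAR alpha beta and gamma in HepG2 not RARA alone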
Procedure, shortened: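 HepG2, transient cis-reporter transfection, 24 h exposure. mRNA readout: RT-PCR, FAM label, HpaI cut, capillary electrophoresis. DMSO baseline, gain/loss fitting.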

[10] = biological target: Transcription factor E2F1 (Homo sapiens) (UniProt Q01094); assay: ATG_E2F_CIS: Attagene CIS-FACTORIAL HepG2 Assay for human E2F Transcription Factor 1 (AID 2282935); conditions: HepG2 Attagene cis-reporter, E2F reporter RNA transcripts; actives raise or lower the signal
Procedure, shortened: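 Fluorescent RT-PCR products, digested with HpaI for 2 h at 37 C, are separated by capillary electrophoresis. Source RNA comes from transfected HepG2 cultures treated for 24 h.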

[11] = ATG_E_Box_CIS: Attagene CIS-FACTORIAL HepG2 Assay for human Enhancer Box (E-box) (AID 2282936); conditions: HepG2 E-box cis-reporter transcription, actives raise or lower the signal
Procedure, shortened: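 Fluorescent reporter fragments separated by capillary electrophoresis gave the signal; mRNA came from HepG2 cells transfected with cis-element reporters and treated 24 h. Curves fitted bidirectionally relative to DMSO controls.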

[12] = ATG_M_61_CIS: Attagene CIS-FACTORIAL HepG2 Assay for M61 Transcription Factor (Internal Marker) (AID 2282937); conditions: HepG2 Attagene CIS-FACTORIAL M61 internal marker reporter; actives raise or lower the signal
Procedure, shortened: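 Human liver HepG2, transient MRTU transfection (cis promoter elements), 24 h compound. Total RNA → oligo(dT) RT → PCR → FAM label → HpaI → CE. Internal background marker; bidirectional fitting, DMSO = baseline.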

[13] = ATG_EGR_CIS: Attagene CIS-FACTORIAL HepG2 Assay for human Early Growth Response 1 (EGR1) (AID 2282938); conditions: HepG2 Attagene CIS-FACTORIAL EGR reporter mRNA; actives raise or lower the signal
Procedure, shortened: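 Transient transfection of human HepG2 with multiple cis-regulated reporter units, chemical exposure 24 h, total RNA isolated. Reverse transcription, PCR, fluorescent labelling and capillary electrophoresis quantify reporter transcripts; activity fitted bidirectionally against DMSO.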

[14] = ATG_M_19_CIS: Attagene CIS-FACTORIAL HepG2 Assay for M19 Transcription Factor (Internal Marker) (AID 2282939); conditions: HepG2 Attagene CIS-FACTORIAL M19 internal marker reporter; actives raise or lower the signal
Procedure, shortened: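 HepG2 cells transiently transfected with cis-regulated multiple reporter transcription units were dosed for 24 h; reporter mRNA was quantified by RT-PCR, 6-FAM primer-extension labelling, HpaI digestion and capillary electrophoresis, with bidirectional fitting against DMSO baseline.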

[15] = ATG_Ets_CIS: Attagene CIS-FACTORIAL HepG2 Assay for human Erythroblast Transformation Specific (ETS) (AID 2282941); conditions: HepG2 ETS cis-reporter transcription, actives raise or lower the signal
Procedure, shortened: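 Cis-regulated reporter mRNA induction in HepG2 (transient transfection), 24 h exposure, RT-PCR plus capillary electrophoresis detection; DMSO serves as negative control and baseline.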

[16] = biological target: Hepatocyte nuclear factor 3-beta (Homo sapiens) (UniProt Q9Y261); assay: ATG_FoxA2_CIS: Attagene CIS-FACTORIAL HepG2 Assay for human Forkhead box A2 (FOXA2) (AID 2282942); conditions: HepG2 cis-reporter transcription factor activity, 24 h; actives raise or lower the signal
Procedure, shortened: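 Transient MRTU transfection of HepG2 liver cells; 24 h treatment; total RNA → oligo(dT) RT → PCR → FAM primer extension → HpaI cut → CE. Bidirectional fit vs DMSO.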

[17] = ATG_FoxO_CIS: Attagene CIS-FACTORIAL HepG2 Assay for human Forkhead box O (FoxO) (AID 2282943); conditions: HepG2 Attagene cis-reporter, FoxO element, mRNA; actives raise or lower the signal
Procedure, shortened: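 Human hepatoma HepG2 cells carry transiently introduced reporter transcription units controlled by cis promoter elements. Chemical treatment lasted 24 h, and mRNA signal was compared with DMSO.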

[18] = ATG_GATA_CIS: Attagene CIS-FACTORIAL HepG2 Assay for human GATA Binding Protein (AID 2282944); conditions: HepG2 GATA cis-element reporter, Attagene multiplex mRNA; actives raise or lower the signal
Procedure, shortened: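 HepG2 cells transiently transfected with multiplexed cis-element reporter units reflecting endogenous transcription factor activity; reporter mRNA measured after 24 h dosing by RT-PCR, 6-FAM labeling, HpaI digestion and capillary electrophoresis. Bidirectional fitting versus DMSO baseline.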

[19] = ATG_GLI_CIS: Attagene CIS-FACTORIAL HepG2 Assay for human Zinc Finger Protein GLI1 (AID 2282945); conditions: HepG2, Attagene cis-factorial reporter mRNA, GLI element; actives raise or lower the signal
Procedure, shortened: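 Bidirectional curve fits relative to DMSO, using reporter mRNA levels from RT-PCR plus capillary electrophoresis. Cells were HepG2 transiently carrying cis-regulated reporter constructs, harvested 24 h after dosing.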

[20] = ATG_ERE_CIS: Attagene CIS-FACTORIAL HepG2 Assay for Estrogen Response Element (ERE) (AID 2282940); conditions: HepG2 ERE cis-reporter, Attagene RNA transcript; actives raise or lower the signal
Procedure, shortened: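 HepG2 cells transiently transfected with cis-promoter-driven multiplexed reporter transcription units report endogenous TF activity. After 24 h compound exposure, reporter mRNA is quantified by RT-PCR with capillary electrophoresis fluorescence; bidirectional fitting versus DMSO baseline.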

Measured: AC50

Hepatocyte nuclear factor 3-beta (Homo sapiens), sequence (Q9Y261 whole entry, looked up): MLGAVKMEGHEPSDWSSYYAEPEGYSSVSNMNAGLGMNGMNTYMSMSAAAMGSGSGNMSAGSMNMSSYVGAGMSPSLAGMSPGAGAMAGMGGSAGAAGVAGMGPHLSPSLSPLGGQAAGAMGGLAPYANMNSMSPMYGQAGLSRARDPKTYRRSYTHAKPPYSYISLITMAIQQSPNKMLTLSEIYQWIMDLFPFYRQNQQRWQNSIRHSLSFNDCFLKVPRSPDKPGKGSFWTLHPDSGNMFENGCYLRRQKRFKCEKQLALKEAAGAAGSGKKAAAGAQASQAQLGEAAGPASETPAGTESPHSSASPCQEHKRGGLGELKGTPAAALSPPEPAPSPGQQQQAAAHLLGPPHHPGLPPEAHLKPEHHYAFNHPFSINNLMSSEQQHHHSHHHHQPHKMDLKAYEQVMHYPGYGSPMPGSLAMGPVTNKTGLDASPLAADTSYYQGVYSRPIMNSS
Transcription factor E2F1 (Homo sapiens), sequence (Q01094 whole entry, looked up): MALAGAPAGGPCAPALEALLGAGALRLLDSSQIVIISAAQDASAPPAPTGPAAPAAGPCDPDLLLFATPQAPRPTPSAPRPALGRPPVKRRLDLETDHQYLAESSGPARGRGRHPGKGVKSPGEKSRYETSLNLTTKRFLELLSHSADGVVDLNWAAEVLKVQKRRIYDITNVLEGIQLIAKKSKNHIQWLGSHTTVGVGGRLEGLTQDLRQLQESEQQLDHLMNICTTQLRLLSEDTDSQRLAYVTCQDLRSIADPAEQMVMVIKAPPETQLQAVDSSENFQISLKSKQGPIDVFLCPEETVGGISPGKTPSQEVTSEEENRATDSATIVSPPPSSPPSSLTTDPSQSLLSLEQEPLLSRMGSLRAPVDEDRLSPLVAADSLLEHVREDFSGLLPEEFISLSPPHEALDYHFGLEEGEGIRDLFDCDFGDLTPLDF
Retinoic acid receptor alpha (Homo sapiens), sequence (P10276 whole entry, looked up): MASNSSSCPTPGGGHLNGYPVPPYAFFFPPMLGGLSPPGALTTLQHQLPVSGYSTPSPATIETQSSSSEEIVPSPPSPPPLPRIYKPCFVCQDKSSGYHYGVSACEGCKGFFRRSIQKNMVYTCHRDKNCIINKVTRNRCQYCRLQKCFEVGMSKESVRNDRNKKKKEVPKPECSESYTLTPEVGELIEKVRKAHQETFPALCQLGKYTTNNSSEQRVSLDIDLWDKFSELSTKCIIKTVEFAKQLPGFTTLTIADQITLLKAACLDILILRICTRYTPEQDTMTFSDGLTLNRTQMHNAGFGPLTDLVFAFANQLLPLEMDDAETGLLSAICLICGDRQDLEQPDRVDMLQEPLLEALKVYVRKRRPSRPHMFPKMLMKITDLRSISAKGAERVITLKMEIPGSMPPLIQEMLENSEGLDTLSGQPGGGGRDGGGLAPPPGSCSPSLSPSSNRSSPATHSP
CCAAT/enhancer-binding protein beta (Homo sapiens), sequence (P17676 whole entry, looked up): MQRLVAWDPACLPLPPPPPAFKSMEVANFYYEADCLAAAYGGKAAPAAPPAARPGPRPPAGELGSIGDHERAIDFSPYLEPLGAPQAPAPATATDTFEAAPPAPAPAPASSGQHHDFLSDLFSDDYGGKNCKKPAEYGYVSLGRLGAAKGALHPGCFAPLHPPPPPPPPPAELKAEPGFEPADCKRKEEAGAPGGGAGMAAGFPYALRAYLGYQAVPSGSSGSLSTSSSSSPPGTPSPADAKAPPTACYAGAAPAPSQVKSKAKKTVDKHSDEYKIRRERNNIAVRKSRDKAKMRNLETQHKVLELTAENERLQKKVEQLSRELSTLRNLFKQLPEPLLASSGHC
Aryl hydrocarbon receptor (Homo sapiens), sequence (P35869 whole entry, looked up): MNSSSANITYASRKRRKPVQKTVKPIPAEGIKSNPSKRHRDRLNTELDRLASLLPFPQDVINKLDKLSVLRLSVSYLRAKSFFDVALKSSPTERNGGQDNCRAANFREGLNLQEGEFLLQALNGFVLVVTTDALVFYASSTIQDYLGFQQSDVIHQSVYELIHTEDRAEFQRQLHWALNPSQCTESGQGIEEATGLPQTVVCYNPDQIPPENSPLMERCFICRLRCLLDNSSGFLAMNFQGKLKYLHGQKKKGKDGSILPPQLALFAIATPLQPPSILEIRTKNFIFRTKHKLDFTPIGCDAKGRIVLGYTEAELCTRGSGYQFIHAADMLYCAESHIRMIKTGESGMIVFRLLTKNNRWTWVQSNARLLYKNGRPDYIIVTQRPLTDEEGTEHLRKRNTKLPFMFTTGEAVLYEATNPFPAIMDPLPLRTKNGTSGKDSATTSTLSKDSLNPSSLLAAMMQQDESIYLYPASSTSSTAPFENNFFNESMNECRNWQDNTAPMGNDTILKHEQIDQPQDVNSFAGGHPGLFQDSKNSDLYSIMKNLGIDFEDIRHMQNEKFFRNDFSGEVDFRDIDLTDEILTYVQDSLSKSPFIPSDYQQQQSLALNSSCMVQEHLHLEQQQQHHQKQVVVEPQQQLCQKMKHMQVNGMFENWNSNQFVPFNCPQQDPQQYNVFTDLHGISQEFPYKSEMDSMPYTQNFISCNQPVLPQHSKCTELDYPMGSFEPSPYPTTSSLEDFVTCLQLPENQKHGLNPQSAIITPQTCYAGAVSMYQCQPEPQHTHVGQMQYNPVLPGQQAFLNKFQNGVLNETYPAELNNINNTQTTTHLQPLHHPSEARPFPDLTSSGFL

CCCCCCOC(=O)CCCCC
not listed: [20]
inactive: all other assays above

O=C(O)CCCCCCCC(=O)O
not listed: [13] | [20]
inactive: all other assays above

CNCCCC12CCC(c3ccccc31)c1ccccc12
active: [3] 11.1 µM | [4] 11.1 µM | [13] 15.7 µM | [15] 11.1 µM | [19] 15.7 µM
not listed: [9]
inactive: all other assays above

CNC[C@H](O)c1cccc(O)c1
not listed: [13] | [20]
inactive: all other assays above

CCC(C)CCCC(C)(C)O (centres undefined)
not listed: [14] | [20]
inactive: all other assays above

CCN(CC)CCOC(=O)c1ccc(N)cc1
not listed: [11] | [20]
inactive: all other assays above

CC(C)=CCCC(C)=CCCC(C)=CCO
not listed: [13] | [20]
inactive: all other assays above

CCCCCCCCCCCCCCCC(=O)O
not listed: [11] | [20]
inactive: all other assays above

CCCCC(CC)COC(=O)/C=C\C(=O)OCC(CC)CCCC (centres undefined)
active: [1] 45 µM | [2] 56.9 µM | [4] 54.7 µM | [6] 52.7 µM | [9] 100 µM | [10] 100 µM
not listed: [13] | [20]
inactive: all other assays above

CCCCCC=CCC(=O)OC
not listed: [20]
inactive: all other assays above

CCN(CC)c1ccc(C(=C2C=CC(=[N+](CC)CC)C=C2)c2ccc(S(=O)(=O)O)cc2S(=O)(=O)[O-])cc1
not listed: [11] | [15] | [20]
inactive: all other assays above

Cc1ccc(C=O)s1
not listed: [13] | [15] | [20]
inactive: all other assays above

N#Cc1ccc(CC(=NNC(=O)Nc2ccc(OC(F)(F)F)cc2)c2cccc(C(F)(F)F)c2)cc1
active: [5] 53.1 µM
not listed: [9]
inactive: all other assays above

COc1ccc(NC(=O)CC(C)=O)cc1
not listed: [13] | [20]
inactive: all other assays above
